Screen size: about 320,000 compounds; about 2,100 (0.66%) were called active. Not shown: some 53% with an inconclusive outcome. Calls follow the shape of the dose curve; as a rule, active = well fitted inhibition curve with a large enough effect in the signal ratio, with a control signal flat (not every such curve was filed as active); inconclusive = small, poorly fitted or top-dose-only effect, or effect the other way, or a change in a side signal; inactive = flat fitted curve, though single readings scatter; the % refers to the signal ratio. The entries come from a sample that favours actives as a whole.
Assay: qHTS Assay for Lipid Storage Modulators in Drosophila S3 Cells;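 as to cell number change: cells counted by Cell Tracker Red CMTPX staining in the red channel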; as to lipid storage change, negative = inhibition: % is scaled to controls: 0 for no effect and ±100 for the full control effect
Settings: BODIPY lipid droplet fluorescence, 18-24 h, cells fed with added oleic acid; cell number change: measured here: cell count max response; series mostly up to 46.1 µM; lipid storage change, negative = inhibition: at the top concentration
Outline: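 Laser-scanning cytometry quantifies lipid droplet accumulation (500–530 nm total intensity; droplet/cell object ratio) in oleic acid-fed (400 uM added) Drosophila S3 cells treated with a concentration series. 20 uM Triacsin C defined 100% inhibition.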
Potency is read from the fitted curve at half-maximal effect.

| Compound | lipid storage change, negative = inhibition | cell number change [%] | Potency | outcome |
| --- | --- | --- | --- | --- |
| COc1nn(CC(=O)N2N=C(C)CC2(O)C(F)F)cc1[N+](=O)[O-] (centres undefined) | -2.88% (inactive) | 5.87 |  |  |
| CSc1nnc2c(n1)[nH]c1c(C)cccc12 | 15.9% (inactive) | -19.5 |  |  |
| COc1ccccc1NC(=O)NNC(=O)C(C)Oc1ccc2ccccc2c1 (centres undefined) | 6.71% (inactive) | 7.76 |  |  |
| COc1ccc(C(=O)N2CCN(c3ccccc3)CC2)cc1S(=O)(=O)N1CCOCC1 |  | 0.901 | 3.26 µM (active) |  |
| COc1cccc(N2CCN(C(=O)CN3C(=O)NC4(CCCC4)C3=O)CC2)c1 | -5.21% (inactive) |  |  |  |
| COC(=O)c1sc2ncccc2c1OCc1ccccc1Cl | -7.27% (inactive) | -10.8 |  |  |
| COCCCN1C(=O)C(O)=C(C(=O)c2ccco2)C1c1ccccc1 (centres undefined) |  | -2.26 | 3.66 µM (active) |  |
| Oc1cccc(/C=N/Nc2ccc(Cl)nn2)c1 | 9.73% (inactive) | 0.54 |  |  |
| Cc1oc(/C=N/NC(=O)CN(c2ccccc2Br)S(C)(=O)=O)cc1Br | 4.78% (inactive) | 0.768 |  |  |
| COCC1CCN(Cc2nc(-c3ccc(OC)cc3)no2)CC1 | 8.81% (inactive) | 9.88 |  |  |
| CCN(c1ccccc1)S(=O)(=O)c1ccc2[nH]c(=O)[nH]c2c1 | 13.3% (inactive) | 8.44 |  |  |
| O=C(O)c1ccc(-c2nc(-c3ccccc3)c(-c3cccs3)[nH]2)cc1 | 13.4% (inactive) | 16.3 |  |  |
| Cc1ccc(C2NC(c3ccc(C)cc3)C([N+](=O)[O-])C(C)(C)C2[N+](=O)[O-])cc1 (centres undefined) | 8.05% (inactive) | -8.86 |  |  |
| Cc1cccc(NC(=O)c2ccc([N+](=O)[O-])o2)c1 |  | 3.29 | 13 µM (active) |  |
| CCOc1ccc2nc(N3C(=O)/C(=C/c4ccccc4)NC3=S)sc2c1 |  | -2.65 | 9.2 µM (active) |  |
| Cc1cccc(NC(=O)C2CCCN2C(=O)NC2CCCCC2)c1 (centres undefined) | 9.23% [at 9.22 µM] (inactive) | -1.91 |  |  |
| O=C(CCCN1C(=O)/C(=C/c2cccs2)SC1=S)NNC(=O)c1ccncc1 | 6.17% (inactive) | 21 |  |  |
| Cn1cccc1C(=O)C(=O)Nc1ccccc1 |  | -12.6 |  | inactive |
| N#CC1(NC(=O)COc2cc(F)ccc2[N+](=O)[O-])CCCCC1 |  | -12.3 | 11.6 µM (active) |  |
| COCCN(C(=O)CCC(=O)Nc1cc(C)on1)C(C(=O)NC1CCCC1)c1ccccc1C (centres undefined) | 7.32% (inactive) | 7.81 |  |  |
| CC1=Nc2ccccc2/C1=C\c1nc(-c2ccc(F)cc2)oc1O |  | -8.49 | 4.11 µM (active) |  |
| Cc1cc(C)cc(NC(=O)CN2CCN(c3ccccn3)CC2)c1 |  | -2.33 | 16.4 µM (active) |  |

| Compound | lipid storage change, negative = inhibition | cell number change [%] | Potency | outcome |
| --- | --- | --- | --- | --- |
| COc1ccc(C(=O)N/N=C(\C)CC(=O)Nc2cccc(C(F)(F)F)c2)cc1 | -0.39% (inactive) | -2.05 |  |  |
| CCCNC(=S)Nc1ccc(Cl)cc1C |  | -19.9 |  | inactive |
| O=C(COC(=O)c1ccc(S(=O)(=O)N2CCOCC2)cc1)NCc1cccs1 | -5.08% (inactive) | -3.56 |  |  |
| COc1cccc(Oc2cn[nH]c2-c2ccc(OCC(=O)NN)cc2O)c1 | 18.3% (inactive) | 0.872 |  |  |
| CC(=O)c1c(C)[nH]c2ccccc2c1=O | -26.9% (inactive) | -9.21 |  |  |
| CCOC(=O)N1CCN(C(=O)CCCn2c(=S)[nH]c3ccsc3c2=O)CC1 | -5.9% (inactive) | -21.6 |  |  |
| Cc1ccc(NC(=O)CCN2C(=O)C3C4CCC(C4)C3C2=O)cc1[N+](=O)[O-] (centres undefined) | 2.12% (inactive) | -0.215 |  |  |
| COc1ccc(C2=NN(C(=O)CSc3ncccn3)C(c3ccc(OC)cc3)C2)cc1 (centres undefined) | -17.9% (inactive) | -13.6 |  |  |
| COc1ccc(CC(=O)NCC2COc3ccccc3O2)cc1 (centres undefined) | -7.76% (inactive) | 0.718 |  |  |
| CCN(CC)S(=O)(=O)c1ccc(N2CCCC2)c(NS(=O)(=O)c2ccc(OC)cc2)c1 | 1.12% (inactive) | 10.1 |  |  |
| Cc1ccc(S(=O)(=O)NCCC(=O)NCCCSc2ccccc2)cc1 |  | -14.6 | 16.4 µM (active) |  |
| Cc1cc(C)cc(NC(=O)CCCN2C(=O)C(c3ccccc3)Oc3cccnc32)c1 (centres undefined) |  |  | -12% |  |
| CCOC(=O)C(C)(C)N(Cc1ccccc1C)S(=O)(=O)c1ccc(Cl)c([N+](=O)[O-])c1 | -15.8% (inactive) | -1.56 |  |  |
| CCC(C)NC(=O)C1c2ccccc2C(=O)N1Cc1cc(OC)ccc1OC (centres undefined) | 6.59% (inactive) | 8.31 |  |  |
| Cc1ccc2nc(SCC(=O)Nc3ccc(Br)cc3)nc(=O)n2c1 | -21.1% (inactive) | -15.9 |  |  |
| COC(=O)CC1C(=O)NC2CCCCC2N1C(=O)c1ccccc1 (centres undefined) | 9.33% (inactive) | -6.42 |  |  |
| CCCN(c1ccccc1C(=O)O)S(=O)(=O)c1ccc2c(c1)n(C)c(=O)n2C |  | 4.38 |  | inactive |
| Cc1ccc(NNC(N)=S)cc1Cl | 10.3% (inactive) | 18.1 |  |  |
| CNC(=S)N(CCCn1ccnc1)Cc1c(F)cccc1Cl |  | 21.2 | 3.26 µM (active) |  |
| Cc1ccccc1NC(=O)c1ccccn1 | 2.23% (inactive) |  |  |  |
| Cc1cc(Br)cc(C)c1NC(=O)c1ccc(C#N)cc1F | -22.4% (inactive) | 3.82 |  |  |
| Cc1c(C(=O)NCCCN2CCOCC2)oc2ccc(S(=O)(=O)N3CCOCC3)cc12 | 10% (inactive) | 20.6 |  |  |

| Compound | lipid storage change, negative = inhibition | cell number change [%] | Potency | outcome |
| --- | --- | --- | --- | --- |
| O=C(Nc1ccccc1)C1C(c2ccccc2)C1(Cl)Cl (centres undefined) | -7.1% (inactive) | -2.33 |  |  |
| COC(=O)c1sccc1NS(=O)(=O)c1ccccc1[N+](=O)[O-] |  | -10.5 |  | inactive |
| CC(=O)Nc1ccc(S(=O)(=O)N2CCN(CC3CC4C=CC3C4)CC2)cc1 (centres undefined) | 4.11% (inactive) | 5.59 |  |  |
| Cc1ccc(CS(=O)(=O)c2ncc(Cl)c(C(=O)Nc3nnc(C(C)C)s3)n2)cc1 | -92.2% (inactive) | -27.5 |  |  |
| COc1ccc(-n2ncc(C(C)NS(=O)(=O)c3cc(F)ccc3C)c2C)cc1 (centres undefined) |  | -20.2 | 9.2 µM (active) |  |
| O=C(O)C1CC=CCC1C(=O)NCCc1ccccc1 (centres undefined) |  | 3.33 | 23.1 µM (active) |  |
| CC1CCCCN1C(=O)Cn1c(=O)n(CCC(=O)NCc2ccco2)c(=O)c2sccc21 (centres undefined) | 10.7% (inactive) | -5.81 |  |  |
| O=C(NC1(C(=O)NC2CCCCC2)CCCCC1)c1ccc2c(c1)OCO2 |  | 4.66 |  | inactive |
| CCC(=O)NC1(Cc2ccc(O)cc2)CCCCC1 |  | -37.5 |  | inactive |
| CCN(CC)S(=O)(=O)c1cc(C(=O)Nc2cc(C)on2)c(Cl)cc1Cl | -12% (inactive) | -16.4 |  |  |
| CCS(=O)(=O)Nc1ccc(C2=NN(S(=O)(=O)c3ccc(F)cc3)C(c3ccco3)C2)cc1 (centres undefined) | -3.66% (inactive) | 4.44 |  |  |
| CN(C)C(=S)Nc1cccc(F)c1 |  | 0.661 |  | inactive |
| COC(=O)c1ccc(Cl)c(NC(=O)CN2CCN(Cc3ccccc3)CC2)c1 | -0.436% (inactive) | 2.04 |  |  |
| CCOC(=O)CNC(=O)N1CCCC(CNS(=O)(=O)c2cccs2)C1 (centres undefined) | 6.02% (inactive) | 11.3 |  |  |
| COc1ccc2c(c1)CCC(C)N2C(=O)C(=O)c1c[nH]c2ccccc12 (centres undefined) | 13.6% (inactive) |  |  |  |
| O=C(Nc1ccc(F)cc1)C1CCCN(S(=O)(=O)c2ccc3[nH]c(=O)ccc3c2)C1 (centres undefined) | -12.6% (inactive) | 23.9 |  |  |
| O=C(Nc1ccc(Cl)c(S(=O)(=O)N2CCOCC2)c1)c1ccc2c(c1)OCCO2 | -7.25% (inactive) | 19.2 |  |  |
| O=C(CCc1nnc(C2(c3ccc(Cl)cc3)CCC2)o1)NC1CC1 | 0.737% (inactive) | 6.23 |  |  |
| CCC(NS(=O)(=O)c1cccs1)c1ccc(C)cc1 (centres undefined) |  | 13.3 | 0.164 µM (active) |  |
| Cc1cccc(N(CC(N)=O)C2SC(=O)NC2=O)c1 (centres undefined) | -0.47% (inactive) | 8.77 |  |  |
| COC(=O)c1ccc(NC(=S)N2CCCC2)cc1 | -1.49% (inactive) | -8.77 |  |  |
| CCCCn1c(SCC(=O)N(C)C)nnc1-c1ccncc1 | 11.4% (inactive) | 9.01 |  |  |

| Compound | lipid storage change, negative = inhibition | cell number change [%] | Potency | outcome |
| --- | --- | --- | --- | --- |
| COC(=O)CNC(=O)C(NC(=O)c1ccc(Cl)cc1)C(C)C (centres undefined) |  | 12.5 | 25.9 µM (active) |  |
| COc1cc2[nH]c(=O)n(Cc3ccc(C(=O)N4CCC(N5CCCCC5)CC4)cc3)c(=O)c2cc1OC |  | -3.59 | 0.411 µM (active) |  |
| Cc1ccc(C(C)C)c(OCCN2CCc3ccccc3C2)c1 | -43.6% (inactive) | -16.4 |  |  |
| CCCOc1ccc(/C=C/C(=O)N2CCN(c3ccccn3)CC2)cc1 | 19.3% (inactive) | -20.8 |  |  |
| CN(CCc1ccccn1)Cc1ccc(Cl)c(Cl)c1 | 7.09% (inactive) | -4.68 |  |  |
| CN1CCN(c2nc(-c3cccnc3)nc3scc(-c4ccccc4)c23)CC1 |  |  |  | inactive |
| C=C1CCC[C@]2(C)C[C@H]3OC(=O)C(CNC(C)CC)[C@H]3CC12 (some centres undefined) | -6.88% (inactive) | -16.4 |  |  |
| CCCCC[C@]12Cc3cc(OC)c(OC)cc3C(O1)c1c(cc(C)n(-c3ccccc3)c1=O)O2 | -5.41% [at 9.22 µM] (inactive) | -8.82 |  |  |
| Cc1cnc2cc([N+](=O)[O-])ccc2n1 | -3.52% (inactive) | 9.36 |  |  |
| CCOc1ccc(NC(=O)c2ccco2)cc1S(=O)(=O)N1CCCC1 | 19.1% (inactive) | 3.85 |  |  |
| Cc1cc(C)cc(-n2c(C)cc(/C=N/NC(=O)c3ccncc3)c2C)c1 | -9.31% (inactive) | -4.41 |  |  |
| NC(=O)CNC(=O)c1cccc(Cl)c1 |  | 1.9 |  | inactive |
| COc1ccc(N2CCN(C(c3ccc4ncccc4c3)c3nnnn3C(C)C)CC2)cc1 (centres undefined) | -0.518% (inactive) | 3.49 |  |  |
| Cc1ccc2[nH]c3c(c2c1)CCN1C(=O)OC(C)(C)C31C (centres undefined) | -5.19% (inactive) | -17.1 |  |  |
| Cc1ccccc1NC(=O)C(=O)NC(C)CCc1ccccc1 (centres undefined) |  | 7.44 | 7.31 µM (active) |  |
| CC(C)(C)c1ccc(NC(=O)Nc2ccc3ccccc3n2)cc1 | 1.36% (inactive) | 14.5 |  |  |
| CCN(CC)c1ccc(/C=C(\C#N)C(=O)c2ccc(Br)cc2)cc1 |  |  | 25.9 µM (active) |  |
| Cc1ccc(NC(=O)C2(N(C(=O)Cn3nnnc3N)c3ccc(C)cc3)CCCCC2)cc1 | 20% (inactive) | -7.84 |  |  |
| Cc1cc(C)n(CCCN2C(=O)c3cccc4cccc(c34)C2=O)n1 |  |  |  | inactive |
| CCN1CCCC1CNCc1ccc(Cl)cc1Cl (centres undefined) |  | -167 | 7.31 µM (active) |  |
| CN(C)S(=O)(=O)Nc1ccc(Br)cc1F |  | -21.1 | 23.1 µM (active) |  |
| N#Cc1cc2c(nc1Cl)CCC2 | 16.3% (inactive) | 0.397 |  |  |

— PubChem BioAssay AID2685 (National Center for Advancing Translational Sciences (NCATS), 2010)
